Chronic BCR inh: blocks chronic active B-cell receptor signaling. ABC-DLBCL IkBa-CBG/CBR reporter, luminescence ratio, 4 h. Potency, µM (doses to about 46.1 µM), usual class: inhibitors. 340,000 tested, 0.05% active; active = well fitted inhibition curve with a large enough effect in the signal ratio, with a control signal flat, not every such curve was filed as active; inconclusive = small, poorly fitted or top-dose-only effect, or effect the other way, or a change in a side signal; the % refers to the signal ratio
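Compounds up to 46 uM were incubated four hours with TMD8 cells whose green CBG68 luciferase is fused to IkappaBalpha; red CBR luminescence normalised the signal, and concentration-effect curves were fitted to fusion, red and ratio data.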
DT40 TDP1 CPT: DT40-hTDP1 cell growth loss with CPT; chicken DT40 Tdp1-/-;hTDP1 cells + 20 nM CPT, ATP luminescence, 48 h; Potency, µM (series often up to 46.2 µM), most hits filed as inhibitors; 420,000 tested, 12% active; AID 686979; also: nearly all actives have a fitted effect of over 55% in size
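Chicken DT40 Tdp1-/- cells complemented with human TDP1, 400 cells/well, exposed to compounds plus 20 nM camptothecin for at least 48 h at 37 C; viability read as ATP content by CellTiter-Glo luminescence.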
MCF10A rerep: DNA re-replication induction in MCF 10a cells | Potency, µM (highest dose often 46.1 µM), hits mostly activators | MCF 10A DNA re-replication, Hoechst nuclear intensity, 48 h | 350,000 tested, 2.9% active; also: nearly all actives have a fitted effect of over 50% in size
SW480 rerep: induces DNA re-replication in SW480 colon adenocarcinoma cells; SW480 DNA re-replication, Hoechst DNA content imaging, 48 h; Potency, µM (titrated, usually from 46.1 µM), actives largely listed as activators; 340,000 tested, 1.8% active; AID 624297; also: nearly all actives have a fitted effect of over 55% in size
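250 cells/well; 23 nL cpd via pin tool; 48 hr, 37 C, 5% CO2; Hoechst 40 min; imager read of total nuclear intensity, ex 405/em 500-530 nm.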
TDP1 cell noCPT: qHTS for Inhibitors of human tyrosyl-DNA phosphodiesterase 1 (TDP1): qHTS in cells in absence of CPT | 420,000 tested, 15% active | DT40 Tdp1-/- hTDP1 cells, no CPT, ATP luminescence, 48 h | Potency, µM (series often up to 46.2 µM), actives largely listed as inhibitors; also: nearly all actives have a fitted effect of over 55% in size
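A cellular qHTS used chicken DT40 cells lacking endogenous Tdp1 but carrying stably transfected human TDP1. Compounds were applied without camptothecin, and cell growth kinetics were judged by ATP-dependent luminescence after ≥48 hr.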
IL1B secr inh: inhibitors of inflammasome signaling (IL-1 beta secretion); THP-1 LPS/ATP IL-1B secretion, AlphaLISA, 16 h; active compounds read low; activity change, % at 57.5 µM; 360,000 tested, 4.7% active; AID 743279; in the data active = activity change below about -50%; inconclusive = mostly about -30% to -49%
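Secreted IL-1B measured by AlphaLISA bead assay after 16 h compound exposure of THP-1 cells; compounds (final up to 57.5 uM) added 1 h before LPS (250 ng/mL) and ATP (1.25 mM) stimulation; lower signal means less secretion.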
Each line names hits and unclear results; the compound was inactive in the other large screens. Hits are enriched below; roughly 19% of the tested compounds scored in any of these assays. Unless noted, calls follow the shape of the dose curve; as a rule, active = well fitted curve in the direction sought with a large enough effect; inconclusive = small, poorly fitted or top-dose-only effect, or another doubt; inactive = no such curve, though single readings can be large; an effect the other way counts as inactive or inconclusive.

Cc1c(Cl)cccc1N1C(=O)CC(Sc2ccccc2N)C1=O (centres undefined)	DT40 TDP1 CPT inconclusive, TDP1 cell noCPT inconclusive (no result: Chronic BCR inh, MCF10A rerep, SW480 rerep)
CCN(CC)CCCNC(=S)N1CCN(c2nc(-c3ccccc3)cs2)CC1	Chronic BCR inh inconclusive, DT40 TDP1 CPT inconclusive, MCF10A rerep inconclusive, SW480 rerep inconclusive, TDP1 cell noCPT 18µM, IL1B secr inh -50
CN(C(=O)c1ccc2c(c1)N(Cc1ccc(F)cc1)C(=O)c1ccccc1S2(=O)=O)C1CCCCC1	DT40 TDP1 CPT 23.1µM, TDP1 cell noCPT 16.4µM (no result: Chronic BCR inh, MCF10A rerep, SW480 rerep, IL1B secr inh)
COc1ccc(NC(=O)Nc2nc3ccccc3s2)cc1	Chronic BCR inh inconclusive, DT40 TDP1 CPT inconclusive, TDP1 cell noCPT inconclusive, IL1B secr inh inconclusive
COC(=O)c1cccc(NC(=O)CCNC(=O)c2ccco2)c1	IL1B secr inh -101
Cc1ccc(CN2CCSc3ccc(C(=O)NCC4CCCO4)cc32)cc1 (centres undefined)	DT40 TDP1 CPT inconclusive, MCF10A rerep inconclusive, TDP1 cell noCPT inconclusive
COc1ccc(S(=O)(=O)Nc2ccc(O)c3ccccc23)cc1	Chronic BCR inh inconclusive, DT40 TDP1 CPT 3.3µM, MCF10A rerep inconclusive, SW480 rerep inconclusive, TDP1 cell noCPT 4.6µM
CCC(C)(C)NC(=O)C(c1sccc1C)N(Cc1ccco1)C(=O)c1csnn1 (centres undefined)	DT40 TDP1 CPT 16.4µM, TDP1 cell noCPT 16.4µM
CN(C(=O)c1ccc(NC(=O)Cc2ccc(NC(=O)C3CCCN(C(=O)CCc4ccccc4)C3)cc2)cc1)C1CC1 (centres undefined)	DT40 TDP1 CPT inconclusive, TDP1 cell noCPT 13µM
O=C(Nc1cccc(NC(=O)c2ccco2)c1)c1cccc(Br)c1	Chronic BCR inh inconclusive, TDP1 cell noCPT inconclusive, IL1B secr inh -61
CC(C)c1ccc(NC(=O)Cc2ccc(NC(=O)N3CCCCc4ccccc43)cc2)cc1	DT40 TDP1 CPT 18µM, TDP1 cell noCPT 21µM (no result: Chronic BCR inh, MCF10A rerep, SW480 rerep, IL1B secr inh)
Cc1ccnc2ccc(Br)cc12	none (no result: Chronic BCR inh, MCF10A rerep, SW480 rerep, IL1B secr inh)
O=C(NC1CCCC1)C(c1ccc(F)cc1)N(C(=O)c1csnn1)C1CC1 (centres undefined)	none
COc1ccc(C(CNC(=O)CN2C(=O)NC3(CCCC3)C2=O)N(C)C)cc1 (centres undefined)	none
COc1ccc(C(=O)Nc2nc3n(n2)C(c2ccccc2)C=C(c2ccccc2)N3)cc1 (centres undefined)	DT40 TDP1 CPT 18µM, TDP1 cell noCPT inconclusive (no result: MCF10A rerep, SW480 rerep, IL1B secr inh)
Cc1ccc(Cl)cc1N(C)C(=O)c1sc2nc3n(c(=O)c2c1C)CCCC3	DT40 TDP1 CPT inconclusive, TDP1 cell noCPT 16.4µM (no result: Chronic BCR inh, MCF10A rerep, SW480 rerep, IL1B secr inh)
COc1ccc(NS(=O)(=O)c2ccc(N3CCOCC3)c(N)c2)cc1	DT40 TDP1 CPT 2.59µM, TDP1 cell noCPT 1.16µM
O=C(NCCCN1CCOCC1)c1cccc(S(=O)(=O)N2CCc3ccccc32)c1	DT40 TDP1 CPT inconclusive, TDP1 cell noCPT 23.1µM (no result: Chronic BCR inh, MCF10A rerep, SW480 rerep)
CCOc1cccc(/C=N/Nc2nc(N3CCCC3)nc(N3CCCC3)n2)c1O	DT40 TDP1 CPT 16µM, TDP1 cell noCPT 13µM, IL1B secr inh -108
CN(C(=O)c1ccc2c(c1)N(Cc1cccc(Cl)c1)C(=O)c1ccccc1S2(=O)=O)C1CCCCC1	DT40 TDP1 CPT 20.6µM, TDP1 cell noCPT inconclusive (no result: MCF10A rerep, SW480 rerep, IL1B secr inh)
Cc1cccc(NC(=O)C2CCN(c3nc(C)cc(C)n3)CC2)c1	DT40 TDP1 CPT inconclusive, TDP1 cell noCPT inconclusive
Cc1ccc(C)c(Cn2nnc(C(=O)NCc3ccccc3)c2N)c1	TDP1 cell noCPT inconclusive (no result: Chronic BCR inh, MCF10A rerep, SW480 rerep, IL1B secr inh)
COCCN(C(=O)c1ccc(OC2CCN(S(=O)(=O)N(C)C)CC2)cc1)C(C)C	DT40 TDP1 CPT inconclusive, TDP1 cell noCPT 13µM
O=C1c2cccc3cccc(c23)C(=O)N1CCN1CCN(C(=S)Nc2ccc(Cl)cc2)CC1	DT40 TDP1 CPT inconclusive, TDP1 cell noCPT inconclusive
CCOC(=O)c1cc(-c2ccccc2)n(CC(=O)NC(C)c2ccccc2)c1C (centres undefined)	DT40 TDP1 CPT 18µM, TDP1 cell noCPT 9.2µM (no result: MCF10A rerep, SW480 rerep, IL1B secr inh)
COc1ccc(C=C2C(=O)c3ccccc3C2=O)cc1O	Chronic BCR inh inconclusive
COc1ccc(/C=C2\CN(Cc3ccccc3)C/C(=C\c3ccc(OC)c(O)c3)C2=O)cc1O	Chronic BCR inh inconclusive, DT40 TDP1 CPT 5.2µM, MCF10A rerep inconclusive, SW480 rerep 3.7µM, TDP1 cell noCPT 2.1µM, IL1B secr inh -99
